# Measurements taken from PubChem BioAssay (NCI).
# The panel holds about 83,000 compounds, 20% with a hit somewhere; the sample as a whole holds those more often.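 In brief: 96-well plates, 48 h treatment, single concentration, percent growth endpoint.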 Values without a mark were called inactive. Calls of active or inactive are those of the source. Rule for the calls: active = growth percent below 10; inactive = the rest.
# Columns and labels:
# Test in all cases: NCI-60 one-dose screen, 48 h (100 = growth as untreated, 0 = no growth, -100 = all killed)
# Conditions in all cases: 10 µM unless noted
# [1] = system: T-47D breast
# [2] = system: BT-549 breast
# [3] = system: MDA-MB-435 melanoma
# [4] = system: SW-620 colon
# [5] = system: MCF7 breast
# [6] = system: HCT-116 colon
# [7] = system: HCC-2998 colon
# [8] = system: KM12 colon
SMILES,growth [1],growth [2],growth [3],growth [4],growth [5],growth [6],growth [7],growth [8]
CC(=O)CC/C=C(\C)[C@H](O)[C@H](C)C(=O)O[C@H]1C[C@H](C)C=C2C=C[C@@]3(C)O[C@@H](O)CC(=O)[C@]3(C)[C@H]21,-26.6% (active),-57% (active),-88.3% (active),1.02% (active),-4.71% (active),-20.3% (active),-81.9% (active),-10% (active)
C=CCOc1ccc(/C(Cl)=N/N=C(\Cl)c2cc(OC)c(OC)c(OC)c2)cc1,47.6%,89.5%,80.6%,68.3%,42.8%,70.2%,75.6%,67.9%
CCCCCCCCCCCCCCCC(=O)NS(=O)(=O)OC[C@H]1O[C@@H](n2cnc3c(N)ncnc32)[C@H](O)[C@@H]1O,-16.9% (active),-65.2% (active),-74.5% (active),-39.2% (active),5.8% (active),-25.8% (active),-85.9% (active),-39.2% (active)
C=C(C)[C@@H]1C/C=C(\COC(=O)[C@H](OC(C)=O)C(NC(=O)c2ccccc2)c2ccccc2)CC[C@H]2O[C@]2(C)CC/C=C(\C)CC1 (stereo partly specified),68.7% [5 µM],68.5% [5 µM],67% [5 µM],94.8% [5 µM],38.2% [5 µM],42.7% [5 µM],75.5% [5 µM],69.1% [5 µM]
CN(C)C(=O)Nc1nc2cc(Cl)c(Cl)cc2[nH]1,52.5%,39.5%,-24.5% (active),29.8%,15.4%,1.15% (active),14.2%,1.99% (active)
CC(C)(C)NCC(O)COc1c(Br)c(Br)c(Br)c2c1OC(C)(C)C2 (stereo unspecified),-26.4% (active),32.7%,-68.6% (active),-97.5% (active),-74.2% (active),-26.5% (active),-74.9% (active),-80.7% (active)
Cc1nssc1=S,105%,110%,104%,103%,93.7%,96.9%,108%,108%
O=C1OC(N(Cc2ccc(Cl)cc2)c2ccccc2)c2ccccc21 (stereo unspecified),89.2%,103%,109%,101%,94.9%,97%,102%,98.2%
COc1cc2c(cc1OC)-c1c(oc3c4c(ccc3c1=O)OC(C)(C)C=C4)CO2,39.2%,52.6%,61.2%,89.8%,48.8%,40.3%,81.5%,76.8%
CCCCC(=O)Nc1nc2ccc(SCCC)cc2s1,48%,40.6%,4.42% (active),34.6%,35%,31.1%,77.1%,34.1%
CC(C)C1(C(C)C)NC(=O)NC1=O,109%,111%,114%,127%,101%,98.5%,102%,138%
COc1ccc2c(-c3ccc(F)cc3)c(C#N)c(=NC(C)=O)oc2c1,55.8%,29.1%,-3.09% (active),23%,21.4%,25%,60.3%,30.3%
O=c1cc(Cl)[nH]c(=O)[nH]1,95.1%,103%,111%,106%,92.5%,101%,93.5%,105%
COc1ccc(-c2nnc(NC(=O)CN3CCN(c4cc5c(cc4F)c(=O)c(C(=O)O)cn5C4CC4)CC3)s2)cc1OC,101%,105%,103%,105%,106%,103%,99.6%,98.2%
O=C(O)c1ccc(-n2cc(/C=N/Nc3ccc(F)cc3)c(-c3cccc(C(F)(F)F)c3)n2)cc1,73.2%,95.4%,57.8%,63.3%,46.4%,66.3%,55.2%,52.8%
CCN(CC)CCNc1ccc([N+](=O)[O-])c2sc3cc(Cl)ccc3c(=O)c12,103%,89.9%,72.8%,40.2%,24.6%,11.8%,47.3%,66.6%
CCN(CC)CCNC(=O)c1c(C)[nH]c(/C=C2\C(=O)Nc3cc(NC(=O)NC(=O)c4ccc(OC)cc4F)ccc32)c1C,104%,104%,110%,94.9%,58.3%,64.7%,100%,51.5%
Nc1nccc2c1ccn2-c1ccc(NC(=O)Nc2cccc(C(F)(F)F)c2)cc1,85.1%,96.5%,96.6%,103%,86.8%,76.8%,115%,75.1%
COc1ccc2c(c1)/C(=C/c1c(-c3cc(OC)c(OC)c(OC)c3Br)nc3sccn13)C(=O)N2,90.1%,86.2%,93.2%,94.4%,85%,87.7%,134%,94.6%

SMILES,growth [1],growth [2],growth [3],growth [4],growth [5],growth [6],growth [7],growth [8]
CCCCCn1ncc(-c2c(O)c(O)cc3c(O)c(-c4c(C)cc5c(-c6cnn(CCCCC)n6)c(O)c(O)cc5c4O)c(C)cc23)n1,-5.48% (active),7.18% (active),17.1%,18.5%,4.84% (active),3.24% (active),0.112% (active),4.29% (active)
C=C1C(=O)O[C@H]2[C@H]1CC/C(COC(=O)c1ccc3ccccc3c1)=C\CC[C@@]1(C)O[C@@H]21,-55.2% (active),-55.2% (active),-73.8% (active),-37.9% (active),-36.1% (active),-90.6% (active),42%,32.8%
Nc1nccc2c1ccn2-c1ccc(NC(=O)c2ccc(N3CCOCC3)c(C(F)(F)F)c2)cc1,39%,26.5%,-8.07% (active),-32.8% (active),-18.2% (active),4.53% (active),39.1%,-41.4% (active)
NCC(=O)NS(=O)(=O)OC[C@H]1O[C@@H](n2cnc3c(N)ncnc32)[C@H](O)[C@@H]1O,7.66% (active),21.1%,-49.8% (active),3.71% (active),8.27% (active),6.57% (active),41.4%,0.735% (active)
CC1CCc2cc(F)cc3c(=O)c(C(=O)O)cn1c23 (stereo unspecified),99.7%,104%,94.8%,106%,112%,105%,105%,102%
CC(Cc1cccc(C(F)(F)F)c1)NCCOC(=O)c1ccccc1 (stereo unspecified),105%,109%,102%,103%,106%,100%,109%,114%
Clc1ccc(CN2COc3c(ccc4cccnc34)C2)cc1Cl,5.72% (active),8.99% (active),12.8%,18%,12.6%,-39.1% (active),-25.4% (active),7.75% (active)
COc1ccc(/C(Cl)=N/N=C(\Cl)c2cc(OC)c(OC)c(OC)c2)cc1OC(C)=O,66.2%,96.1%,99.9%,93.7%,93.9%,90.5%,102%,98.2%
Cn1c(I)c(C#C[Si](C)(C)C)c(=O)[nH]c1=O,21.9%,40.7%,58.7%,-66.5% (active),82.1%,-43.1% (active),-67.1% (active),103%
O=C(NCCNc1nccc(-c2c(-c3cccc(O)c3)nc3sccn23)n1)c1cc(N2CCOCC2)cc(C(F)(F)F)c1,77.7%,84.8%,34.7%,126%,85.4%,78.8%,109%,97.3%
COc1ccc(/C=N/C2=NNC(C)(c3ccccc3O)N2C(Cc2c[nH]c3ccccc23)C(=O)O)cc1 (stereo unspecified),12.9%,21.6%,3.69% (active),17.2%,13.1%,10.8%,47.7%,13.1%
c1ccc(-c2nc3sc(C(c4ccccc4)c4ccccc4)nn3c2-c2ccccc2)cc1,92.6%,96%,98.9%,91.6%,90.8%,84%,109%,96.1%
Cc1c(C(C)(C)C)cc(C(C)(C)C)c2c1CN(C)CO2,104%,110%,113%,117%,99.8%,104%,101%,113%
CC(C)C(=O)Nc1nc2c(s1)CCCc1ccn(S(=O)(=O)c3ccccc3)c1-2,91.9%,89.8%,106%,105%,86.3%,78.9%,106%,97.1%
C#C[C@@]1(O)[C@@H](CO)O[C@@H](n2cc(C(F)(F)F)c3c(N)ncnc32)[C@@H]1O,-19.3% (active),-12.1% (active),14.7%,4.55% (active),1.74% (active),4.15% (active),3.76% (active),6.52% (active)
C=C1C(=O)O[C@H]2[C@H]1CC/C(COC(=O)OC/C1=C/CC[C@@]3(C)O[C@H]3[C@H]3OC(=O)[C@@H](CN(C)C)[C@@H]3CC1)=C\CC[C@@]1(C)O[C@@H]21,-15.2% (active),-1.01% (active),2.87% (active),-56.5% (active),-29.7% (active),-72.7% (active),79.8%,37.9%
Nc1nc(=S)ss1,98.9%,101%,102%,99.2%,98.3%,97.3%,97%,111%
COc1ccc(-c2c(NC(=O)Nc3ccc(Cl)c(C(F)(F)F)c3)cnn2-c2ccc(S(N)(=O)=O)cc2)cc1,16.9%,39.3%,24.3%,38.2%,11.5%,14.5%,28.5%,29.6%
C=C1C(=O)O[C@H]2[C@H]1CC/C(COC(=O)c1ccc(C#N)cc1)=C\CC[C@@]1(C)O[C@@H]21,-16.2% (active),29.7%,24%,-27.7% (active),0.298% (active),-60.3% (active),91.1%,84.8%

SMILES,growth [1],growth [2],growth [3],growth [4],growth [5],growth [6],growth [7],growth [8]
NC(CSC(c1ccccc1)(c1ccccc1)c1ccc(F)cc1)C(=O)O (stereo unspecified),30.4%,28.7%,-47.1% (active),30.1%,11.7%,-7.69% (active),4.55% (active),5.24% (active)
Cc1cc(-c2ccccc2)nc2ccccc12,99.4%,108%,109%,102%,65.1%,99.7%,106%,106%
O=C(O)c1ccc(-n2cc(/C=N/Nc3ccccc3F)c(-c3ccc(O)cc3)n2)cc1,62.7%,80.3%,74.8%,61.8%,73.7%,71.2%,86.4%,57.9%
O=C(Nc1ccccc1Cl)c1c[nH]c(=O)c(-c2ccc(N3CCCOC4(CC4)C3)cc2)c1,31.5%,56.3%,56.4%,78.1%,40%,42.4%,67.5%,74.3%
Fc1cccc(F)c1C#Cc1ccc2cccnc2c1,22.3%,95.6%,107%,90.5%,14.8%,74.6%,68.6%,79.1%
O=c1[nH]ccc2nc(N3CCC(O)CC3)nc(Nc3cccc(C(F)(F)F)c3)c12,61.6%,16.5%,7.33% (active),48.9%,22.4%,42%,83.8%,23%
CC(C(=O)O)N1C(N)=NNC1c1ccccc1O (stereo unspecified),59.7%,104%,104%,95.7%,80.4%,87.4%,92.7%,93.9%
COC1=C(OC)C(=O)C=CC1=O,99.5%,94.4%,116%,77.8%,94.3%,64.4%,125%,104%
COc1ccccc1NC(=O)COc1ccc(/C=C2/Oc3cc4occc4c(OC)c3C2=O)cc1OC,86.4%,93%,107%,111%,99.4%,102%,106%,97.8%
CCn1cc(/C=C2\Oc3cc(OCC#N)ccc3C2=O)c2cc(OC)ccc21,48.4%,52.6%,-20.7% (active),28%,20.6%,12.4%,55.6%,23.6%
CCCCCCCCN(CCCCCCCC)CC(O)c1cc(-c2ccccc2)nc2ccc(OC)cc12 (stereo unspecified),77%,78.8%,60.1%,23.6%,67%,8.32% (active),101%,82.9%
COC(=O)CCCNS(=O)(=O)c1cc(C(=O)Nc2ccc(NC(=O)c3cc(S(=O)(=O)NCCCC(=O)OC)c(O)c(O)c3O)cc2)c(O)c(O)c1O,97.2%,99.4%,1.35% (active),95.8%,73.7%,76.9%,93.4%,96%
Cc1ccc2[nH]c3nc4cccnc4c(C)c3c2c1,14.2%,68.6%,108%,91.6%,1.4% (active),91.9%,92.7%,72.8%
OCCOCC(F)(F)F,104%,97.7%,94.4%,100%,105%,106%,104%,113%
COc1ccc(C2=NN(C(=O)COc3ccc(Cl)cc3)C(O)(c3cc(F)c(Cl)cc3Cl)C2)cc1 (stereo unspecified),95.3%,115%,91.7%,100%,96.3%,86.4%,104%,89.1%
Nc1nc(Cl)c2c(C(F)(F)F)cn(CC3CCNCC3)c2n1,104%,103%,76.5%,22.4%,103%,48.3%,78.9%,101%
COc1ccc(-c2[nH]c3ccccc3c2/C=C(\C#N)S(=O)(=O)c2ccccc2)cc1,66.7%,80.5%,-5.59% (active),28.6%,6.42% (active),11%,-29.2% (active),7.51% (active)
C[C@]12O[C@H]1[C@H](O)c1c(cc(O)c3c1C(=O)c1cccc(O)c1-3)C2=O,100%,95.5%,104%,113%,97.9%,93.4%,112%,103%
O=C(Nc1ccc(-n2ccc3c(NC(=O)c4ccccc4)ncnc32)cc1)Nc1cccc(Cl)c1Cl,42.8%,49.2%,-4.29% (active),11.5%,2.07% (active),-25.4% (active),64.6%,20.7%
